From PubChem
A selection: hits, their analogues and other compounds. The true share with any hit is near 2.4%.
TLR4-MyD88 BLA: TLR4-MyD88 interaction inhibition in cells. O00206+Q99836. hit rate 0.18% among 200,000. inhibition, % at 8.4 µM. HeLa CL3-4 TLR4/MyD88 BLA complementation, FRET ratio; in the data active = inhibition above about 25%;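 note: 0% = vehicle and 100% = reference inhibitor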
TLR9-MyD88 block: inhibitors of human TLR9-MyD88 binding; Q9NR96+Q99836; CHO BLA complementation TLR9-MyD88, CCF4 FRET ratio; inhibition, % at 4.98 µM; hit rate 0.21% among 340,000; AID 504734;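 active = inhibition above the mean over all tested compounds plus 3 SD, cut at about 21% in these data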;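 note: 0% = DMSO only wells and 100% = clavulanate BLA inhibitor control wells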
HTR2A ag: agonists of mouse serotonin 5-HT2A receptor (HTR2A). P35363. CHO-K1 mHTR2A beta-arrestin complementation, luminescence; percent of 30 µM serotonin response. activation, % at 7.6 µM. hit rate 0.66% among 360,000;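 active = activation above a run cutoff, the mean activation of all tested compounds plus 3 SD, cut at about 14% in these data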;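 note: 0% = plate median of compound wells and 100% = 30 µM serotonin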
TMEM16A inh: inhibitors of mouse TMEM16A calcium-activated chloride channel; HEK293 TMEM16A/YFP iodide influx fluorescence, ionomycin; hit rate 1.2% among 310,000; AID 588511; Q8BHY3; normalized B-score (activity score, 25-100; higher = stronger inhibition) at 10 µM;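 active = ratio plate-corrected score three or more library SD toward inhibition, starting fluorescence score within five deviations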;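 note: score derived from kinetic fluorescence span divided by baseline fluorescence per well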
NOD2-RIPK2 inh: blocks binding of human NOD2 to RIPK2 | inhibition, % at 4.98 µM | CHO BLA complementation NOD2-RIPK2, CCF4 ratio | hit rate 0.38% among 360,000 | AID 624267; in the data active = inhibition above about 21%;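 note: 0% = vehicle only and 100% = reference blocker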
ANO1 activ: activates or potentiates the mouse TMEM16A chloride channel; HEK293 TMEM16A/YFP-H148Q/I152L, iodide quench fluorescence; stronger effect = lower value; B-score at 10 µM; Q8BHY3; AID 623877; hit rate 0.3% among 340,000;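 active = fluorescence-ratio B-score plate-corrected deviation score at least 3 library SD below zero, with starting fluorescence score within 5 deviations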;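 note: channel opened by trigger with iodide after compound preincubation; score built on the fluorescence ratio of max minus min over baseline; more negative score means more quench and so TMEM16A activation or potentiation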
* = called active by the depositor; i = inactive; · = not tested or not shown.

SMILES | TLR4-MyD88 BLA | TLR9-MyD88 block | HTR2A ag | TMEM16A inh | NOD2-RIPK2 inh | ANO1 activ
CCCn1nc(NS(=O)(=O)c2cccc3nonc23)c2cc3cccc(C)c3nc21 | · | -10 | 6 | 100* | -1 | i
CCOc1c(OC(C)=O)ccc(/C=C2\N=C(SCC)SC2=O)c1[N+](=O)[O-] | -9 | 8 | 5 | 100* | 2 | i
O=C(C1=NN[C@@H]2C(=O)N(c3cccc(C(F)(F)F)c3)C(=O)[C@H]12)C(c1ccccc1)c1ccccc1 | -10 | -12 | 1 | i | 0 | i
COc1cccc(NC(=O)c2cccc(N3C(=O)C4C5C=CC(C5)C4C3=O)c2)c1 (configuration not stated) | · | -1 | 5 | 25* | 1 | i
Cc1ccc(S(=O)(=O)N(C)CC(=O)O/N=C(\N)c2cccc(Br)c2)cc1 | · | -12 | 5 | i | -7 | -14*
O=C(COC(=O)/C=C/c1cc(Br)ccc1F)NC1CC1 | · | -12 | -2 | · | -4 | i
CC(C)c1ccc(CC(C)C2C3=C(CCCC3=O)OC3=C2C(=O)CCC3)cc1 (configuration not stated) | 2 | -7 | -3 | i | -1 | i
C=CCCCN(Cc1ccccc1)S(=O)(=O)c1ccccc1Br | · | -2 | -3 | 25* | 0 | -6.2*
O=C(Nc1ccc2c(c1)CCC2)c1cc2ccccc2o1 | 3 | 1 | -6 | i | 2 | -5.7*
Cc1ccc([C@H]2C(C(=O)O)=CC[C@@H](c3cccc(Cl)c3)N2S(=O)(=O)c2ccc(C)cc2)cc1 | · | 3 | 1 | · | -7 | ·
COc1ccc2cc(C(N)=O)c(=Nc3ccc(C)cc3)oc2c1 | 3 | 3 | -1 | i | 2 | -7.7*
COc1ccc(-c2nnn(CC(=O)N3CCN(c4ccc(F)cc4)CC3)n2)cc1 | · | -2 | 0 | i | -5 | i
NS(=O)(=O)c1ccc(CNC(=S)Nc2ccc(Cl)c(Cl)c2)cc1 | -5 | -4 | -5 | i | -4 | -5.3*
CC(NC(=O)Cn1ncc(Cl)c(Cl)c1=O)C12CC3CC(CC(C3)C1)C2 (configuration not stated) | 21 | 23* | -7 | 100* | 66* | i
O=[N+]([O-])c1ccc(N=Nc2ccc(O)cc2O)cc1 | 5 | -3 | -1 | 100* | -12 | i
C/C(=N\NC(=S)NCc1ccccc1)c1ccc2c(c1)OCCO2 | -5 | -4 | -7 | 25* | -10 | i
Cc1c(OC(C)C(=O)NCC(O)c2ccccc2)ccc2c3c(c(=O)oc12)CCCC3 (configuration not stated) | · | -8 | -6 | i | 13 | i
O=C(CCC(=O)c1ccc(Oc2ccccc2)cc1)Nc1cccc(Cl)c1 | -3 | -2 | -2 | i | -5 | i
O=C(Nc1ccc(S(=O)(=O)N2CCCCC2)cc1)c1ccc(CN2CCOCC2)cc1 | 1 | -2 | -2 | 100* | -6 | i
COc1ccc(/C=C(/C(=O)c2cccs2)N2C=CC=CC2=C(C#N)C#N)cc1 | -5 | 15 | -1 | · | 0 | -5*
Cc1nn(-c2ccccc2)c(C)c1NC(=O)COc1cc(F)ccc1[N+](=O)[O-] | · | 2 | 5 | · | 14 | i
CN(C)C(=O)c1cn(CCC#N)nc1-c1ccc2ccccc2c1 | · | 3 | -1 | i | 2 | i
O=S(=O)(c1cccc2ccccc12)N1CCSC1 | · | -5 | 7 | i | 2 | i
COc1ccc(C(CNC(=O)COc2cccc(C)c2)N2CCCC2)cc1 (configuration not stated) | · | -2 | -11 | · | -7 | i
Cc1cc(N2CCOCC2)nc2ccc(NC(=O)CCC(=O)N3CCN(c4cccc(C(F)(F)F)c4)CC3)cc12 | · | 1 | 11 | i | -3 | i
